Laboratory results reported in PubChem BioAssay (Tox21).
Inconclusive results are not listed. The source made the active and inactive calls. Unless noted, calls follow the shape of the full dose curve.

Tests used:
[1] = qHTS assay to identify small molecule agonists of the vitamin D receptor (VDR) signaling pathway - cell viability counter screen (AID 743224; active = well fitted curve in the direction sought with a large enough effect in the repeat runs; an effect the other way counts as inactive or inconclusive; also: series mostly up to about 63 µM; % is scaled to controls: 0 for no effect and ±100 for the full control effect; nearly all actives have a fitted effect of over 50% in size)
Method in brief: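 Compounds were pin-transferred onto VDR-bla cells plated 4 h earlier; following 16 h incubation at 37C, cell viability was quantified by CellTiter-Glo luminescence after 30 min at room temperature.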

[2] = qHTS assay to identify small molecule agonists of the NFkB signaling pathway (AID 1159509; active = well fitted curve in the direction sought with a large enough effect in the signal ratio in the repeat runs, not every such curve was filed as active; the % refers to the signal ratio; also: series mostly up to about 61 µM; % is scaled to controls: 0 for no effect and ±100 for the full control effect)
Method in brief: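 Pathway activation was measured in ME-180 cells stably expressing beta-lactamase under NF-kB response element control. Substrate cleavage was read as the 460/530 nm emission shift after 5 hr compound incubation.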

[3] = qHTS assay to identify small molecule agonists of the NFkB signaling pathway - cell viability counter screen (AID 1159515); also: series mostly up to about 61 µM; % is scaled to controls: 0 for no effect and ±100 for the full control effect; nearly all actives have a fitted effect of over 55% in size
Method in brief: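 Parallel cytotoxicity counter screen in ME-180 cells carrying an NFkB-response-element beta-lactamase reporter, 2,000 cells/well. Compound exposure lasted 5 hr at 37 C, 5% CO2. Cell viability was quantified by CellTiter-Glo luminescence.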

[4] = qHTS assay to identify small molecule agonists of the endoplasmic reticulum stress response signaling pathway (AID 1159516; active = well fitted activation curve with a large enough effect in the signal ratio in the repeat runs, not every such curve was filed as active; the % refers to the signal ratio; also: % is scaled to controls: 0 for no effect and ±100 for the full control effect)
Method in brief: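 Using a HeLa line with an ESRE-driven beta-lactamase gene, agonist activity was measured by FRET substrate fluorescence (460 and 530 nm emission) after cells were treated with compounds for 5 hr at 37 C and 5% CO2.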

[5] = qHTS assay to identify small molecule agonists of the endoplasmic reticulum stress response signaling pathway - cell viability counter screen (AID 1159517);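 also: HeLa cells carrying an ER stress response element beta-lactamase reporter; series mostly up to about 61 µM; % is scaled to controls: 0 for no effect and ±100 for the full control effect; nearly all actives have a fitted effect of over 50% in size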
Method in brief: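 ESRE-bla HeLa cells (1,500/well) were plated overnight at 37 C and exposed to compounds for 5 hr. After the 2 hr beta-lactamase substrate read, CellTiter-Glo went into the same wells, and luminescence was read after 30 min at room temperature.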

[6] = qHTS assay to identify small molecule antagonists of the retinoid-related orphan receptor gamma (ROR-gamma) signaling pathway - cell viability counter screen (AID 1159520; active = well fitted curve in the direction sought with a large enough effect in the repeat runs; an effect the other way counts as inactive or inconclusive; also: % is scaled to controls: 0 for no effect and ±100 for the full control effect; nearly all actives have a fitted effect of over 50% in size)
Method in brief: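 Cytotoxicity was read from cellular ATP (CellTiter-Glo luminescence) after 16 hr at 37 C with 1 uM doxycycline induction. The inducer was added 2 hr after compound transfer to Tet-on ROR gamma CHO cells.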

[7] = target: Nuclear receptor ROR-gamma (Homo sapiens) (UniProt P51449); assay: qHTS assay to identify small molecule antagonists of the retinoid-related orphan receptor gamma (ROR-gamma) signaling pathway (AID 1159521; active = well fitted curve in the direction sought with a large enough effect in the repeat runs; an effect the other way counts as inactive or inconclusive;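 also: CHO cells with doxycycline inducible ROR-gamma driving an RORE luciferase reporter; top concentration of the series differs between compounds; % is scaled to controls: 0 for no effect and ±100 for the full control effect; nearly all actives have a fitted effect of over 50% in size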)
Method in brief: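 Test compounds were applied to Tet-on RORγ CHO cells 2 h ahead of doxycycline hyclate (1 uM final). Luciferase reporter activity was quantified by luminescence after 16 h at 37 C and 5% CO2.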

[8] = qHTS assay to identify small molecule agonists of the AP-1 signaling pathway - cell viability counter screen (AID 1159525); also: nearly all actives have a fitted effect of over 55% in size
Method in brief: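 Intracellular ATP by Cell Titer Glo luminescence (30 min, RT) in the same ME-180 AP-1-bla wells after the 5 h compound exposure at 37 °C. Normalised to tetra n-octyl ammonium bromide and DMSO controls.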

[9] = qHTS assay to identify small molecule agonists of the AP-1 signaling pathway (AID 1159526); also: % is scaled to controls: 0 for no effect and ±100 for the full control effect

C=CCOc1nc(OCC=C)nc(OCC=C)n1
inactive: outcome [1] | outcome [2] | outcome [3] | outcome [4] | outcome [5] | Potency [6] | Potency [7] | outcome [8] | Potency [9]

C=C(C)[C@@H]1CCC2=CC(=O)C[C@@H](C)[C@]2(C)C1
inactive: outcome [1] | outcome [2] | outcome [3] | outcome [4] | outcome [5] | Potency [6] | Potency [7] | outcome [8] | Potency [9]

CCCCCCOC(=O)CC(CC(=O)OCCCCCC)(OC(=O)CCC)C(=O)OCCCCCC
inactive: outcome [2] | outcome [3] | outcome [4] | outcome [5] | Potency [6] | Potency [7] | outcome [8] | Potency [9]

CC(CCO)CCCC(C)(C)O (stereo not drawn)
inactive: outcome [1] | outcome [2] | outcome [3] | outcome [4] | outcome [5] | Potency [6] | Potency [7] | outcome [8] | Potency [9]

c1ccc2cnncc2c1
inactive: outcome [1] | outcome [2] | outcome [3] | outcome [4] | outcome [5] | Potency [6] | Potency [7] | outcome [8] | Potency [9]

CCCCCN(CCCCC)C(=O)C(CCC(=O)O)NC(=O)c1ccc(Cl)c(Cl)c1 (stereo not drawn)
inactive: outcome [1] | outcome [2] | outcome [3] | outcome [4] | outcome [5] | Potency [6] | Potency [7] | outcome [8] | Potency [9]

c1ccc(SCCSc2ccccc2)cc1
inactive: outcome [1] | outcome [2] | outcome [3] | outcome [4] | outcome [5] | Potency [6] | Potency [7] | outcome [8] | Potency [9]

CCCCCCC(=O)OCC
inactive: outcome [1] | outcome [2] | outcome [3] | outcome [4] | outcome [5] | Potency [6] | Potency [7] | outcome [8] | Potency [9]

CNC(=O)c1c(I)c(NC(=O)CCCCC(=O)Nc2c(I)c(C(=O)O)c(I)c(C(=O)NC)c2I)c(I)c(C(=O)O)c1I
inactive: outcome [1] | outcome [2] | outcome [3] | outcome [4] | outcome [5] | Potency [6] | Potency [7] | outcome [8] | Potency [9]

O=[N+]([O-])c1ccc(Oc2ccc([N+](=O)[O-])cc2)cc1
inactive: outcome [1] | outcome [2] | outcome [3] | outcome [4] | outcome [5] | Potency [6] | Potency [7] | outcome [8] | Potency [9]

FC(F)(F)C(F)(F)C(F)(F)C(F)(F)C(F)(F)C(F)(F)C(F)(F)C(F)(F)C(F)(F)C(F)(F)F
inactive: activity change, negative = cytotoxicity [1] 9.06% [at 5.95 µM] | activation [2] -0.0985% [at 6.95 µM] | activity, negative = cytotoxic [3] 0.724% [at 6.95 µM] | activation [4] -9% [at 6.95 µM] | activity change, negative = cytotoxicity [5] -26.7% [at 6.95 µM] | activity, negative = cytotoxicity [6] 0.201% [at 8.39 µM] | activity change, negative = inhibition [7] 29.3% [at 8.39 µM] | viability change, negative = cytotoxic [8] -11.9% [at 6.97 µM] | activation [9] 7.26% [at 6.97 µM]

CC1(C)OC(=O)Nc2ccc(Br)cc21
inactive: outcome [1] | outcome [2] | outcome [3] | outcome [4] | outcome [5] | Potency [6] | Potency [7] | outcome [8] | Potency [9]

COc1cccc(OC)c1
inactive: outcome [1] | outcome [2] | outcome [3] | outcome [4] | outcome [5] | Potency [6] | Potency [7] | outcome [8] | Potency [9]

CC/C=C\C#N
inactive: outcome [1] | outcome [2] | outcome [3] | outcome [4] | outcome [5] | Potency [6] | Potency [7] | outcome [8] | Potency [9]

CCC(C(=O)NC(N)=O)c1ccccc1 (stereo not drawn)
inactive: outcome [1] | outcome [2] | outcome [3] | outcome [4] | outcome [5] | Potency [6] | Potency [7] | outcome [8] | Potency [9]

CC1=CCC2C(C1)C2(C)C (stereo not drawn)
inactive: outcome [1] | outcome [2] | outcome [3] | outcome [4] | outcome [5] | Potency [6] | Potency [7] | outcome [8] | Potency [9]

CC(=O)N[C@@H](CCC(N)=O)C(=O)O
inactive: outcome [1] | outcome [2] | outcome [3] | outcome [4] | outcome [5] | Potency [6] | Potency [7] | outcome [8] | Potency [9]

CCCCOCC(C)OCC(C)O (stereo not drawn)
inactive: outcome [1] | outcome [2] | outcome [3] | outcome [4] | outcome [5] | Potency [6] | Potency [7] | outcome [8] | Potency [9]

OCC(CO)(CO)COCC(CO)(CO)CO
inactive: outcome [1] | outcome [2] | outcome [3] | outcome [4] | outcome [5] | Potency [6] | Potency [7] | outcome [8] | Potency [9]

O=C1C(CCS(=O)c2ccccc2)C(=O)N(c2ccccc2)N1c1ccccc1 (stereo not drawn)
inactive: outcome [2] | outcome [3] | outcome [4] | outcome [5] | Potency [6] | Potency [7] | outcome [8] | Potency [9]

C1=C\CC/C=C\CC/C=C\CC/1
inactive: outcome [1] | outcome [2] | outcome [3] | outcome [4] | outcome [5] | Potency [6] | Potency [7] | outcome [8] | Potency [9]

Cc1ccc(Nc2ccc(O)c3c2C(=O)c2ccccc2C3=O)cc1
inactive: outcome [1] | outcome [2] | outcome [3] | outcome [4] | outcome [5] | Potency [6] | Potency [7] | outcome [8] | Potency [9]

C=CC(=O)N1CCOCC1
inactive: outcome [1] | outcome [2] | outcome [3] | outcome [4] | outcome [5] | Potency [6] | Potency [7] | outcome [8] | Potency [9]

CC1CCN(CCCC(=O)c2ccc(F)cc2)CC1
inactive: outcome [2] | outcome [3] | outcome [4] | outcome [5] | Potency [6] | Potency [7] | outcome [8] | Potency [9]
